Shown are actives, neighbours in structure and some others; about 1.3% of the full set was active somewhere.
A1 inh – caspase 3/7 activation in MEF A1-2A-BIM cells, primary screen, A1 inhibitor project, cell-based, luminescence, HTS | Caspase-Glo 3/7 luminescence, 3 h; percent of clofoctol response, vehicle zero | caspase activation, % (test concentration not listed) | 0.066% of 330,000 active;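 active means over half of replicate activation scores above 10%, or exactly half above 10 with the replicate mean above 10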
VLA-4 inh – inhibition in human VLA-4 binding assay, primary screen, VLA-4 allosteric modulator project, MLPCN library, flow cytometry, VLA-4 expressing cells | inhibition, % (about 7 µM as worked out from the volumes in the protocol) | ligand binding flow cytometry | 0.2% of 330,000 active; in the data active means inhibition above about 50%
Beta2AR agonist – beta2AR agonists driving receptor internalization, primary screen, cell-based, FAP fluorogen, flow cytometry | 0.43% of 340,000 active | response, % (test concentration not listed) | Am2.2-beta2AR cells | Beta-2 adrenergic receptor (Homo sapiens), P07550;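 active means response above a set limit, near 3 SD of response in nonfluorescent compounds, cut at about 42% in these data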
GRK2 inh – compounds blocking aptamer binding on GRK2 – biochemical, human GRK2, bead flow cytometry, HTS, primary screen | 0.59% of 330,000 active | Beta-adrenergic receptor kinase 1 (Homo sapiens), P25098 | inhibition of aptamer binding, % at 10 µM | FAM-aptamer displacement from GRK2;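 active means inhibition of aptamer binding above 40%, roughly 3 SD of noise, on plates passing a quality check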;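 further: median bead fluorescence of bound FAM aptamer so fluorescent compounds give negative values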
Target sequence (P25098 whole entry, looked up): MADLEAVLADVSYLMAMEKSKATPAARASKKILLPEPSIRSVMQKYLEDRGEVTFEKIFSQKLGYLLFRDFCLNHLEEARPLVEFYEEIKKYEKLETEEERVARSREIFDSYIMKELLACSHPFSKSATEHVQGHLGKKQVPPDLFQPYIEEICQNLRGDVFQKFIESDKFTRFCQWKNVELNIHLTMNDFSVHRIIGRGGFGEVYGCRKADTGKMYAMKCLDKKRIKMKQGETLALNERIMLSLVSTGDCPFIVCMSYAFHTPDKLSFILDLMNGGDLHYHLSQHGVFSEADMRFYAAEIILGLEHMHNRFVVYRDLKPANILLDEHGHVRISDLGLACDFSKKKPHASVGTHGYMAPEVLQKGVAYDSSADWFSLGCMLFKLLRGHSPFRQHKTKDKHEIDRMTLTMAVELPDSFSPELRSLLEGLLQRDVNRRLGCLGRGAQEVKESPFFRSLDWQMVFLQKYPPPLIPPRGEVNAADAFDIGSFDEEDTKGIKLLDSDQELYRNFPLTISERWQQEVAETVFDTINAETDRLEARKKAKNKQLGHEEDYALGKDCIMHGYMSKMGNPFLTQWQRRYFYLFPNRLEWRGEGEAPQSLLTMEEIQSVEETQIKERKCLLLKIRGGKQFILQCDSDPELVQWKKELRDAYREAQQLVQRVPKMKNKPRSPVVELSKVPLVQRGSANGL
NTR1 ag – agonists of human NTR1, primary screen, imaging, U2OS cells, beta-arrestin-GFP, high content. Neurotensin receptor type 1 (Homo sapiens), P30989. NTR1-U2OS beta-arrestin-GFP spot imaging, agonist mode. activation, % at 20 µM. 0.17% of 330,000 active. AID 493036, 2011;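 active means activation at or above 40% of the spot to cytoplasm intensity ratio, with at least 20 cells analyzed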;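 further: 0% = DMSO without peptide and 100% = 100 nM NTR1 peptide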
GRK2 CP1 – GRK2 aptamer-displacing inhibitors, retest, confirmation, biochemical, cherry pick 1, bead flow cytometry; shares compounds with GRK2 inh; bead-bound GRK2, FAM-aptamer displacement; aptamer displacement, % at 10 µM; 4% of 2,000 active;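 active means aptamer displacement above 40%, near three times the noise of non-fluorescent compounds, on plates passing quality checks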;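 further: negative values mostly reflect intrinsic compound fluorescence rather than true enhancement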
Aptamer quench SP – quenches fluorescent RNA aptamer, GRK2 hit artifact; shares compounds with GRK2 inh; Carboxyfluorescein RNA aptamer on beads, flow cytometry quenching; active compounds read low; fluorescence response (% of DMSO), % at 10 µM; 2,000 tested, under 10 active; AID 504580;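 active means compounds that quench the bead-bound fluorescent RNA probe, cutting fluorescence to under half of the solvent control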;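 further: counterscreen run without GRK2 so only probe quenching by compound is measured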
GRK2 confirm 2 – GRK2 aptamer-displacing inhibitors, hit retest, confirmation, biochemical, cherry pick 2, bead flow cytometry. bead-bound GRK2, FAM-aptamer displacement. AID 504782, 2011. shares compounds with GRK2 inh. 360 tested, under 10 active. inhibition of aptamer binding, % at 10 µM;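 active means inhibition of aptamer binding above 40%, about triple the noise seen with nonglowing compounds, on plates passing quality control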;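 further: negative values mostly come from compounds that fluoresce themselves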
FAM quench SP – aptamer fluorescence quenching in GRK2 counter-screen | shares compounds with GRK2 inh | carboxyfluorescein RNA aptamer beads, flow cytometry quenching; active compounds read low | fluorescence response vs DMSO, % at 10 µM | 360 tested, under 10 active | AID 588494;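 active means response vs DMSO under 50%, meaning signal dropped by over half, treated as fluorescence quencher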;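 further: labelled aptamer on streptavidin beads without GRK2 as a quench counter-screen; 100% = bead fluorescence of DMSO wells and lower means quenching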
An asterisk follows results filed as active; · = no result shown.

SMILES	A1 inh	VLA-4 inh	Beta2AR agonist	GRK2 inh	NTR1 ag	GRK2 CP1	Aptamer quench SP	others
Cc1nnc(C)c2c(C)n(Cc3ccc4c(c3)OCO4)c(C)c12	-1	-3	2	64*	0	-13	93
CC(=O)OCCNc1cc(SC(C)C)c2nonc2c1[N+](=O)[O-]	-1	5	-8	1	2	·	·
CCOC(=O)Cn1cc(Cl)c(=O)c(Cl)c1	0	8	-5	85*	1	-3	102
Cc1cc(-c2nc(-c3ccncc3)no2)ccc1[N+](=O)[O-]	-10	6	-4	25	0	0	102
COc1cccc(NC(=S)N(C)C2CCN(C)CC2)c1	0	16	-6	10	-2	·	·
CCCCNC(=O)c1ccccc1SCC(=O)NC1CCCCCCC1	-1	8	9	61*	-3	-18	96
COc1cc2c(cc1OC)CN(C(=O)C1CCCN1S(=O)(=O)c1ccc(C)cc1)CC2 (stereo unspecified)	-1	-9	3	0	-1	·	·
Cc1[nH]c2ccccc2c1NC(=O)CN1CCN(c2cccc(C(F)(F)F)c2)CC1	0	2	-6	74*	8	-4	98
COc1ccccc1OCC(=O)Nc1ccccc1C(=O)NCc1ccco1	1	3	-4	2	-2	·	·
NC(=O)N/N=C/c1ccccc1OC(=O)c1cc2ccccc2oc1=O	0	18	-5	4	-1	·	·
COc1ccc(C(=O)N2CCN(c3ccc(NC(=O)c4ccco4)cc3)CC2)cc1	-1	-1	-6	0	0	·	·
CCOc1ccc(NS(=O)(=O)c2ccc3c(c2)n(C)c(=O)n3C)cc1	1	11	-14	1	1	·	·
CCOC(=O)c1cnc(SC2CC(=O)N(c3ccc(OC)c(OC)c3)C2=O)nc1N (stereo unspecified)	1	-5	-5	45*	0	-4	98
COc1ccc(CC(=O)NC2CC(C)(C)NC(C)(C)C2)cc1	1	9	-5	42*	0	0	99
O=C1C2C3C=CC(C3=C(c3ccccc3)c3ccccc3)C2C(=O)N1CCO (stereo unspecified)	1	0	10	1	2	·	·
O=C(COC(=O)c1cccc(OC(F)F)c1)Nc1ncccn1	-1	-15	-3	39	0	10	96
CCOc1ccccc1NC(=O)/C(C#N)=C/c1c(C)nn(-c2ccc(F)cc2)c1Cl	0	14	4	2	2	·	·
N#Cc1cc(Sc2ccccn2)c([N+](=O)[O-])cc1C#N	-1	-49	1	0	0	·	·
CNC(=O)c1oc(-c2ccccc2)nc1C	-1	5	3	2	0	·	·
CCc1ccc(C2(O)CC(C(F)(F)F)=NN2C(=O)Cc2ccc([N+](=O)[O-])cc2)cc1 (stereo unspecified)	0	6	1	0	1	·	·
C=CCSc1nc2ccccc2n1C(=O)/C=C/c1ccc(OC)c(OC)c1	1	12	34	11	·	·	·

From PubChem
